Compounds without any hit were thinned out: in the full panel of roughly 79,000, 15% have a hit. A number with no mark means an inactive call. Activity calls are given as the source filed them. Rule as the data show it: active = growth inhibition above about 70%; inactive = the rest. Where a SMILES comes first, the peptide text is derived from it. The star is where a group is joined. ONp = O=[N+]([O-])c1ccc(O*)cc1; Tos = Cc1ccc(S(=O)(=O)*)cc1

This passage reports growth inhibition results from PubChem BioAssay (NCI).

Test [1] in a line: NCI Yeast Anticancer Drug Screen. Data for the rad50 strain (AID 155).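 Also: 0% = growth of vehicle-only cultures of the same strain.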 The following applies: S. cerevisiae rad50 strain growth inhibition; at 50.0 µM; hits give high values. In a few lines:
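Growth of the mutant yeast was measured after compound exposure and referenced to vehicle-treated cultures.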

Test [2] can be described thus: NCI Yeast Anticancer Drug Screen. Data for the mec2-1 strain (AID 157). The conditions noted are these: S. cerevisiae mec2-1 strain, at 50.0 µM, hits give high values. In a few lines: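 Vehicle-treated cultures served as reference for growth inhibition of compound-exposed mec2-1 yeast.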
A short description of test [3]: NCI Yeast Anticancer Drug Screen. Data for the sgs1 mgt1 strain (AID 161).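 Also: 0% = growth of cultures given vehicle only.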 The conditions noted are these: S. cerevisiae sgs1 mgt1 strain, at 50.0 µM, hits give high values. In outline: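 Genetically altered yeast, compound exposure, growth inhibition relative to vehicle.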
Test [4] is described as follows: NCI Yeast Anticancer Drug Screen. Data for the cln2 rad14 strain (AID 165).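 Also: 0% = growth equal to vehicle treated cultures.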 The conditions noted are these: S. cerevisiae cln2 rad14 strain, at 50.0 µM, hits give high values. In outline:
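Each compound was tested on cln2 rad14 yeast. Inhibition of growth was calculated against vehicle-exposed controls.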

Test [5] can be described thus: NCI Yeast Anticancer Drug Screen. Data for the bub3 strain (AID 167). The following applies: S. cerevisiae bub3 mutant strain, at 50.0 µM, hits give high values. In a few lines:
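Whole-cell yeast assay. The mutant strain was incubated with compounds, and growth inhibition was determined by comparison with vehicle-treated cells.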

A short description of test [6]: NCI Yeast Anticancer Drug Screen. Data for the mlh1 rad18 strain (AID 175). The conditions noted are these: S. cerevisiae mlh1 rad18 strain growth inhibition; at 50.0 µM; hits give high values. In a few lines:
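Vehicle-treated cultures served as the reference for growth inhibition in a yeast strain carrying DNA damage repair alterations exposed to each compound.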

Take `C=C1c2nc3ccccc3n2C=C(c2ccc(C)cc2)N1c1ccc(OC)cc1`: the growth inhibition in test [1] is -10.2%; in test [2], -6.45%; in test [3], -7%; in test [4], 15.5%; in test [5], -19%; in test [6], -17.9%.

As to `CC(C)(C)c1ccc(OCC(=O)O)cc1`, the growth inhibition is -17.3% in test [1]; -12% in test [2]; -7.2% in test [3]; -17.4% in test [4]; -8.4% in test [5]; -6.6% in test [6].

With `CCN(CC)C(=O)Cc1ccc2c3c(cccc13)CC2`, the growth inhibition in test [1] is -2.45%; in test [2], -2.05%; in test [3] it was -1.75%; in test [4] it was -0.75%; in test [5] it was 1.6%; in test [6] it was 11.6%.

For `CC(=O)CC(=O)NCCCN1CCCCC1`, the growth inhibition in test [1] is -28.7%; in test [2] it was -52.1%; in test [3] it was -30.4%; in test [4] it was -5.1%; in test [5], -34.4%; in test [6], -33.4%.

For `CCNc1ccc(Cl)cc1[N+](=O)[O-]`, the growth inhibition is -28.8% in test [1]; -66.2% in test [2]; 11.9% in test [3]; -6.95% in test [4]; -33.4% in test [5]; -26.6% in test [6].

`C1CCC2(CC1)CCCO2`: the growth inhibition in test [1] is -6.3%; in test [2], 6.2%; in test [3] it was -0.9%; in test [4], 10.5%; in test [5], 23.6%; in test [6], 19.4%.

As for `CCC/C=N/Nc1ccc([N+](=O)[O-])cc1[N+](=O)[O-]`, the growth inhibition was -11.3% in test [1]; -9.95% in test [2]; 0.3% in test [3]; -12.5% in test [4]; 0.9% in test [5]; -16.1% in test [6].

Consider `CCOCCNCc1ccc(Cl)cc1Cl`, for which the growth inhibition in test [1] is 4%; in test [2] it was -1.45%; in test [3], -5%; in test [4] it was 2.85%; in test [5], 7.8%; in test [6] it was -9.7%.

Take `CCOC(=O)c1cc(-n2nnc3ccccc32)cn1C`: the growth inhibition in test [1] was -4.7%; in test [2] it was -23.4%; in test [3], 0.35%; in test [4], -3.6%; in test [5], 19.4%; in test [6], -0.65%.

On to `O=c1ccc(O)c[nH]1`, for which the growth inhibition in test [1] is 12.3%; in test [2] it was 18.8%; in test [3], 34.7%; in test [4], 9.95%; in test [5], 2.8%; in test [6], 16.1%.

Regarding `O=c1ccn(/C=C\c2nc3ccccc3[nH]c2=O)c(=S)[nH]1`, the growth inhibition in test [1] was -37.8%; in test [2] it was -27.3%; in test [3] it was -35.9%; in test [4], 13.7%; in test [5], -17.5%; in test [6], -40.4%.

Turning to `Clc1ccc(Cl)s1`, the growth inhibition in test [1] is 34.5%; in test [2] it was 3.55%; in test [3] it was 20.3%; in test [4] it was 18.6%; in test [5], 14%; in test [6], 26.1%.

In the case of `C#CCOC(=O)c1ccccc1O`, the growth inhibition in test [1] is 15.2%; in test [2], 2.8%; in test [3] it was 17.4%; in test [4], 13.4%; in test [5], 16.9%; in test [6], 12.2%.

In the case of `O=C(Nc1cc([N+](=O)[O-])ccc1F)Oc1ccc(OCc2ccccc2)cc1`, the growth inhibition in test [1] is 11.9%; in test [2], -1.5%; in test [3], 9.9%; in test [4], -47.2%; in test [5], -2.55%; in test [6], 18.2%.

`CSc1c2c(c(C)c3c1[nH]c1ccccc13)C=NCC2`: the growth inhibition in test [1] was 10.8%; in test [2], 13.8%; in test [3], 8.6%; in test [4] it was -83.2%; in test [5], 14%; in test [6], 17.7%.

For `Cc1ccc(S(=O)(=O)NCC(=O)NCC(=O)Oc2ccc([N+](=O)[O-])cc2)cc1` (Tos-Gly-Gly-ONp), the growth inhibition in test [1] was 52.7%; in test [2], 13%; in test [3], 42.2%; in test [4] it was 18.8%; in test [5] it was 2%; in test [6], 16%.

For the molecule `Oc1ccc(O)c(CCCCCc2cc(O)ccc2O)c1`, the growth inhibition was 76.3% (active) in test [1]; 37.4% in test [2]; 66.5% in test [3]; 34.4% in test [4]; 70.2% (active) in test [5]; 97.7% (active) in test [6].

Turning to `CC(=O)SC1CC(=O)OC1=O` (centres undefined), the growth inhibition was -3.1% in test [1]; -15.3% in test [2]; 7.1% in test [3]; 7.8% in test [4]; 0.2% in test [5]; 7.85% in test [6].

With `Cc1ccc(C2=CC(=O)/C(=C\C(=O)c3ccc(Br)cc3)O2)c(C)c1`, the growth inhibition was 76.8% (active) in test [1]; 77.8% (active) in test [2]; 62.1% in test [3]; 34.8% in test [4]; 52.2% in test [5]; 71.9% (active) in test [6].
